# Source: PubChem BioAssay (NCI)
# Where “and” joins values, the source holds several entries; their conditions need not be identical. Equal entries are not always repeated. This is part of a sample that, as a whole, favours compounds with a hit. Of some 83,000 tested, about 20% had one in any assay.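 For each line, cells grew in 96-well plates with the test compound present at a single concentration for 48 hours.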 Calls of active or inactive are those of the source. The calls were made as follows: active = growth percent below 10; inactive = the rest.
# Test system: HL-60(TB) leukemia
# Experiment: NCI-60 one-dose screen, 48 h (100 = growth as untreated, 0 = no growth, -100 = all killed)
# Details: 10 µM unless noted
row,SMILES,growth
1,O=C(Nc1ccc(S(=O)(=O)NC2CCCCCC2)cc1)C(c1ccccc1)S(=O)(=O)c1ccc(F)cc1 (stereo unspecified),-12.4% (active)
2,C=CC(=O)NCc1ccc(Nc2nccc(-c3ccc(N4CCCC4)c(C#N)c3)n2)cc1,-12.9% (active)
3,CCO/C=N/C1=C(C#N)C(c2ccc(OC)cc2)c2sc3c(F)cccc3c2O1 (stereo unspecified),-9.87% (active)
4,COc1ccccc1C(C[N+](=O)[O-])c1c(-c2ccccc2)[nH]c2cc(C)ccc12 (stereo unspecified),58.9% (inactive)
5,COc1ccc2c(c1)C(=O)/C(=C/c1cccc(OCC(=O)c3ccccc3)c1)O2,-80.5% (active)
6,CC1=C(CC(=O)c2cccc([N+](=O)[O-])c2)C(=O)c2ccccc2C1=O,1.83% (active)
7,COc1cccc(-c2nn(-c3ccccc3)cc2-c2ccnc(NCCCNC(=O)c3ccc(F)cc3)c2)c1,19.3% (inactive)
8,CC(Oc1ccc(C(=O)NS(=O)(=O)C(C)(C)C)cc1C(F)(F)F)c1ccc(Oc2ccccc2)cn1 (stereo unspecified),72.2% (inactive)
9,CCOC(=O)N1C/C(=C/c2ccc(OC)cc2)C(=O)/C(=C/c2ccc(OC)cc2)C1,16.7% (inactive)
10,Cc1ccc(NC(=O)Cn2cc(CN3CCN(c4ccnc5cc(Cl)ccc45)CC3)nn2)cc1,87% (inactive)
11,C=CCSc1n[nH]c(-c2cccs2)n1,111% (inactive)
12,CN1CCN(CCCOc2cccc3nc(Nc4ccc(Cl)c(F)c4)ccc23)CC1,61.9% (inactive)
13,N#Cc1c(-c2ccccc2)nc(SCC2CO2)nc1N1CCOCC1 (stereo unspecified),63.7% (inactive)
14,COC(=O)CCCNc1c(-c2c(O)c(O)cc3c(O)c(-c4c(C)cc5c(-c6nc7ccccn7c6NCCCC(=O)OC)c(O)c(O)cc5c4O)c(C)cc23)nc2ccccn12,91.7% (inactive)
15,C=CCSc1nc2ccccc2cc1/C=N/O,92.1% (inactive)
16,O=[N+]([O-])c1cccc2cc(S(=O)(=O)O)ccc12,76.9% (inactive)
17,CCS(=O)(=O)CCCl,99.8% (inactive)
18,COc1ccc(/C=C/C(=O)Nc2ncnc3nc[nH]c23)cc1,78.8% (inactive)
19,CCN1CCOC1C(C)C (stereo unspecified),90% (inactive)
20,CCNc1nnnn1CC,111% (inactive)
21,O=C1C=CC(=O)N1c1cccc(N2C(=O)C=CC2=O)c1,97.9% (inactive)
22,Nc1c(O)c(S(=O)(=O)O)c(O)c2c1C(=O)c1ccccc1C2=O,-8.61% (active)

row,SMILES,growth
1,Cn1c(O)c(C=NCCN=Cc2c(O)n(C)c(=O)n(C)c2=O)c(=O)n(C)c1=O,-60% (active)
2,CC(=O)O[C@H]1C(=O)[C@@]2(C)C([C@H](OC(=O)c3ccccc3)[C@]3(O)C[C@H](OC(=O)[C@H](O)[C@@H](NC(=O)c4ccccc4)c4ccccc4)C(C)=C1C3(C)C)[C@]1(OC(C)=O)CO[C@@H]1C[C@@H]2O (stereo partly specified),9.14% (active)
3,C=CCCCCOc1cccc(/C=C2\N=C3SCCCN3C2=O)c1,94.9% (inactive)
4,COc1ccc(-n2ncn(CCCCCCn3cnn(-c4ccc(OC)cc4)c3=O)c2=O)cc1,86.7% (inactive)
5,COc1ccc(Nc2cc(C)nc(NCc3ccccc3)n2)cc1,11.3% (inactive)
6,CC(C)=NNc1ccc([N+](=O)[O-])cc1[N+](=O)[O-],57.5% (inactive)
7,CS(=O)(=O)c1cccc(-c2c(-c3cccc(OS(N)(=O)=O)c3)nc3sccn23)c1,102% (inactive)
8,Cc1ccc(NCSc2ccc(Cl)cc2)cc1,3% (active) and 22.5% (inactive)
9,O=C1/C(=C/c2ccc(Cl)cc2)SC(=S)N1CCc1ccc(O)cc1,76.6% (inactive)
10,N#CCN1C(=O)C2C3=C(CCCC3)SC2N=C1CN1CCCC1 (stereo unspecified),66.3% (inactive)
11,Cn1cccc1C(=O)C1C(c2cccc([N+](=O)[O-])c2)C2C3CCCCC3CN2C12C(=O)Nc1ccc(Cl)cc12 (stereo unspecified),17.8% (inactive)
12,CC(C)=NNc1ccccn1,34.6% (inactive)
13,O=C(CCl)N(C1CCCCC1)C1CCCCC1,104% (inactive)
14,COc1ccc(C2CC(c3cccc(Nc4ccncc4)c3)=NN2c2ccc(Cl)cc2)cc1 (stereo unspecified),-46.5% (active)
15,O=C(CCC(C(=O)c1ccccc1)c1ccccc1)c1ccccc1 (stereo unspecified),28.1% (inactive)
16,O=C1Nc2ccc(Br)cc2/C1=N/c1n[nH]c(=S)s1,99.2% (inactive)
17,O=C(Nc1ccc(OS(=O)(=O)c2ccc(F)cc2)cc1)C1CCCCCC1,56.4% (inactive)
18,COc1ccc(/C=C(/C(=O)N2CCN(c3ccccc3)CC2)c2cc(OC)c(OC)c(OC)c2)cc1N,-37.5% (active)
19,COc1ccc2oc3c(C)c4c(c(C)c3c2c1)C(=O)N(Cc1ccccc1)C4=O,96.2% (inactive)
20,O=C(CCCCCCN1CC(=O)N2[C@H](c3cc(Br)cs3)c3[nH]c4ccccc4c3C[C@H]2C1=O)NO,4.98% (active)
21,CN1CCN(c2ccc3nc(-c4ccc(OCCCCN5CCN(CCCCN6C(=O)c7cccc8cccc(c78)C6=O)CC5)cc4)[nH]c3c2)CC1,16.6% (inactive)
22,COc1ccc(C(O)c2cc3c(N)c(C(=O)Nc4ccc(Cl)cc4)sc3nc2C)cc1 (stereo unspecified),-50.1% (active)

row,SMILES,growth
1,Cc1ccc(Cl)cc1NC(=O)N(C)CCO,92% (inactive)
2,CC1(C(=O)O)NC(C(=O)O)Cc2c1[nH]c1ccccc21 (stereo unspecified),99.8% (inactive)
3,COc1cc(C2CC(=O)c3c(C)nn(-c4nc5ccccc5[nH]4)c3C2)cc(OC)c1OC (stereo unspecified),132% (inactive)
4,O=C(C[P+](c1ccccc1)(c1ccccc1)c1ccccc1)C[P+](c1ccccc1)(c1ccccc1)c1ccccc1,-43.6% (active)
5,Clc1cc2c(c(CSc3nc4ccccc4n4cccc34)c1)OCOC2,84.9% (inactive)
6,Cc1[nH]n(C(=O)c2ccncc2)c(=O)c1N=Nc1ccc(F)c(Cl)c1,36.5% (inactive)
7,CCOP(=O)(OCC)c1nc(-c2ccccc2)oc1NCc1cccnc1,102% (inactive)
8,N#Cc1ccc(-c2ccc3c(c2)NC(=O)/C3=C\c2ccc[nH]2)cc1,101% (inactive)
9,Cc1cc(C(=O)c2ccc(Cl)cc2)ccc1O,147% (inactive)
10,O=C(N/N=C/c1ccc2c(c1)OCO2)c1ccncc1,115% (inactive) and 225% (inactive)
11,CCOc1ccccc1NC(=O)CCl,104% (inactive)
12,O=C1Cc2ccccc2C(=O)N1,67.6% (inactive)
13,COc1cc(CNC(=O)CCCC/C=C/C(C)C)ccc1OCc1nnc(Nc2ccc([N+](=O)[O-])cc2)o1,101% (inactive)
14,CCCCCCCCCCCCCCCCCCOc1ccccc1CC(=O)OCC[N+]1(C)CCCC1,22.9% (inactive)
15,CCN(CC)c1ccc(N=O)cc1,33.1% (inactive)
16,OC(Cc1cccnc1)c1ccccc1 (stereo unspecified),64.3% (inactive)
17,CCOC(=O)c1c(NC(=O)C2CCCCC2C(=O)O)sc2c1CCCC2 (stereo unspecified),102% (inactive)
18,O=C1C2=C(CCN(Cc3ccccc3)C2)N2CCN=C2N1Cc1ccc(F)cc1F,27.8% (inactive)
19,CCOc1cc(CNc2ccc(N3CCOCC3)c(C(=O)O)c2)ccc1OC,106% (inactive)
20,COc1cccc2nc(Nc3cccc(NC(=O)c4cc(N5CCOCC5)cc(C(F)(F)F)c4)c3)ccc12,93.5% (inactive)
21,CN(C)C(C)(C)CC(C)(C)C,71.8% (inactive)
22,COc1ccc(/C=C/C(=O)c2cccc(OCCCCOc3cccc(C(=O)/C=C/c4ccc(OC)c(OC)c4)c3)c2)cc1OC,68.6% (inactive)

row,SMILES,growth
1,O=C(OCc1ccc2cccc(O)c2n1)N1CCN(C(=O)c2cc3cc(F)ccc3[nH]2)CC1,-35.8% (active)
2,C=C1C(=O)O[C@H]2[C@H]1CC/C(COC(=O)N[C@H]1C[C@H](O[C@H]3C[C@](O)(C(=O)CO)Cc4c(O)c5c(c(O)c43)C(=O)c3c(OC)cccc3C5=O)O[C@@H](C)[C@H]1O)=C\CC[C@@]1(C)O[C@@H]21,-31.2% (active)
3,O=c1c2cc(F)ccc2sc2c(N3CCCCC3)nc3ccccc3c12,102% (inactive)
4,Cc1cccc(/C=C\C(=O)c2ccc(Cl)cc2)c1,90.1% (inactive) and 61.3% (inactive)
5,COc1cccc(-n2cc(-c3nc(Nc4cc(C)[nH]n4)c4ccccc4n3)nn2)c1,48.1% (inactive)
6,O=C1NC(=O)N(Cc2ccccc2)CC1Br (stereo unspecified),56.4% (inactive)
7,Cc1nn(-c2ccccc2)c(N2CCOCC2)c1-c1nc2ccc([N+](=O)[O-])cc2[nH]1,77.1% (inactive)
8,CCCCCc1cc[n+](CC(=O)c2ccccc2)cc1,91% (inactive) and 99.9% (inactive)
9,COc1cccc(NC(=O)Cn2cc(CN3CCN(c4ccnc5cc(Cl)ccc45)CC3)nn2)c1,124% (inactive)
10,Cc1ccc(C2C=C(c3ccc(Cl)cc3)N=C3SC=CN32)c(Br)c1 (stereo unspecified),104% (inactive)
11,OCCOc1c(Cl)cc(Cl)cc1Cl,118% (inactive)
12,COc1cccc(Cn2c(-c3nonc3NC(C)=O)nc3ccccc32)c1,-2.59% (active)
13,CCCCCN1C=C/C(=C\C(=O)N(C)c2ccc(Br)cc2)c2ccccc21,98.2% (inactive)
14,COc1ccc([C@H]2[C@@H](F)C(=O)N2c2cc(OC)c(OC)c(OC)c2)cc1F,-14.7% (active)
15,CN1CCN(C(=O)[C@]2(C)CC[C@]3(C)CC[C@]4(C)C(=CC(=O)[C@@H]5[C@@]6(C)CCC(=O)NC(C)(C)[C@@H]6CC[C@]54C)[C@@H]3C2)CC1,95.7% (inactive)
16,CN1CCc2c(Sc3ccc(C(=O)NO)cc3)c3ccccc3n2C1,60.3% (inactive)
17,Nc1nc(N)c2[nH]cnc2n1,87.5% (inactive)
18,COc1ccc(/C=C(\C#N)c2ccccc2)cc1,95.8% (inactive)
19,CCCCCCCCCCCCCCCCNC(=O)Nc1ccc2ccccc2c1,95% (inactive)
20,COc1cc(CNC(=O)/C=C/C=C/c2ccc3c(c2)OCO3)ccc1OCc1cn(-c2ccc(Cl)c(Cl)c2)nn1,85.4% (inactive)
